# Source: PubChem BioAssay (National Center for Advancing Translational Sciences (NCATS))
# The entries come from a sample that favours hits as a whole.
# Pf Dd2 inh: qHTS Primary assay for Inhibitors of Plasmodium falciparum Dd2 growth in vitro; P. falciparum Dd2 growth, SYBR Green, 72 h; Potency, µM (series often up to 28.9 µM), usual class: inhibitors; 120,000 tested, 4.3% active; active means well fitted inhibition curve with a large enough effect; further: nearly all actives have a fitted effect of over 65% in size
#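 Infected erythrocytes (Dd2, 0.3% parasitemia, 2.5% hematocrit final) are added to compound in RPMI-1640/Albumax II medium, grown 72 h at 37C in low oxygen, then lysed with saponin/Triton-X containing SYBR Green and read by fluorescence.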
# A number is an active result; . = inactive.
SMILES,Pf Dd2 inh
COCCNC(=O)c1nc(-c2ccc(F)cc2)c2ccccn12,.
COc1ccccc1NC(=O)c1c(NC(=O)c2ccco2)sc2c1CCC(C(C)(C)C)C2 (stereo not drawn),.
COc1ccc(C(=O)Nc2ccc3c(c2)CCCN3S(=O)(=O)c2ccc(C)cc2)cc1,.
Cc1ccc(C2NC(=O)N(CC(=O)Nc3ccccc3C(C)C)C3=C2C(=O)OC3)cc1 (stereo not drawn),.
CC(=O)NC1(C)CCCN(Cc2cc(Br)cs2)C1 (stereo not drawn),.
Cc1ncoc1C(=O)N1CCc2nnc([C@@H]3C[C@@H](O)CN3C(C)C)n2CC1,.
Cc1nc2ccccn2c1C(=O)NC(C)c1cnn(-c2ccccn2)c1C (stereo not drawn),.
O=C1CC(c2ccccc2)N(C(=O)CNC(=O)Cn2ccnc2)CCCCCN1 (stereo not drawn),.
CCn1cc(CN2CCC(Oc3ccc4ccccc4c3)(C(=O)O)CC2)c(C)n1,.
COc1cccc(C(=O)N2CCc3cc(OC)c(OC)cc3C2COc2ccc3c(C)cc(=O)oc3c2)c1 (stereo not drawn),8.91µM
CCC(CC)NC(=O)CC1CCCN(c2cn[nH]c(=O)c2)C1 (stereo not drawn),.
COCCOc1ccc(-c2noc([C@@H]3CCCN3Cc3c[nH]c4ccccc34)n2)cn1,.
CCCN(CCC)C(=O)[C@@]12CCCC[C@H]1N(CCC(C)C)C(=O)CC2,10µM
CCCCCCn1c(CNC(=O)c2ccccc2)nc2ccccc21,.
COC(=O)c1ccc2c(c1)nc1n2[C@@H](CNC(C)=O)COC1,.
CC(=O)N1CCc2c(sc3c2c(=O)n(-c2ccccc2)c(=O)n3CC(=O)Nc2ccccc2)C1,.
CCOC(=O)c1ccc(NC(=O)c2cnc3c(-c4ccc(F)cc4)c(C)nn3c2C)cc1,.
CCN(CC)c1cc(C)c2cc(NC(=O)c3cccc(OC)c3)ccc2n1,.
COCCn1cnc2ccc(OCC3CC3)nc2c1=O,.
Fc1ccc(Nc2nc(-c3cccc(Cl)c3)c3c(n2)-c2ccccc2OC3)c(F)c1,.
COc1ccc(C2Cn3nnc(C(=O)N4CCC(C(=O)NCc5ccccc5F)CC4)c3CO2)cc1 (stereo not drawn),.
Cc1cccc(NC(=O)CSc2nc3c([nH]c4ccccc43)c(=O)n2C)c1,.
O=C(Nc1cnc(-c2ccc(Cl)cc2)nc1)c1ccccc1Cl,.
O=c1cc(-c2ccncc2)oc2c(-c3cccc4[nH]ccc34)nccc12,10µM
CN(C)C(=O)c1ccn2cncc2c1,.
SMILES,Pf Dd2 inh
Cc1cccc(N2C(=O)CSC23C(=O)N(Cc2cccc(C(F)(F)F)c2)c2ccccc23)c1 (stereo not drawn),10µM
COc1cccc(NC(=O)C2CCN(S(=O)(=O)c3cc(-c4noc(C)n4)ccc3C)CC2)c1,10µM
CC(C)C1=NOC2(CCN(Cc3c[nH]c4ccccc34)CC2)C1,.
COCCN1CCC2(CCC1=O)CCN(C(=O)C1CCOCC1)CC2,.
CCCCc1c(C)nc2c(-c3ccc(Cl)cc3)c(C)[nH]n2c1=O,.
COC1C(=O)N(C2CCN(C(=O)Nc3ccc4c(c3)OCCO4)CC2)C12CCOCC2 (stereo not drawn),.
CCOC(=O)c1ccc(NC(=O)c2c(NCc3sccc3C)sc3c2CCCCC3)cc1,10µM
CCOC(=O)c1cc(-c2ccccc2)n(CC(=O)NCc2ccc(C)cc2)c1C,.
O=C1CCN(C(=O)C2(c3ccccc3)CC2)CCCC(C(=O)NCc2ccccc2)CCN1 (stereo not drawn),0.4µM
Cc1noc(C)c1S(=O)(=O)N1CCC2(CC1)C(=O)N(C)c1ccccc12,3.5µM
CC(C)NC(=O)N1CCC2(CC1)CC(N(C)Cc1ccccc1)CCO2 (stereo not drawn),.
N#Cc1cccc(N2CCC3(CC(=O)NC3=O)C2)n1 (stereo not drawn),.
COc1ccc(-c2cn3cccnc3n2)cc1NC(=O)c1ccccc1C(F)(F)F,.
CCN1C(=O)CCC2(C(=O)NCc3ccc(OC)c(OC)c3)CCCC=C12 (stereo not drawn),.
CN1CCCC1c1nc(C2CN(C(=O)c3ccoc3)C2)no1 (stereo not drawn),.
CC(=O)NC1(C)CCN(Cc2ccc(-c3ccc4c(ccn4C)c3)cc2)C1 (stereo not drawn),10µM
O=C(CC1CCN(S(=O)(=O)c2ccccc2F)C1)NCc1ccccc1 (stereo not drawn),.
CC(NC(=O)OCc1ccccc1)c1nc2cccnc2n1C1CCCC1 (stereo not drawn),.
Cc1cccc(-c2ccc(CN)cc2)c1,11µM
COCCNc1oc(-c2ccccc2)nc1S(=O)(=O)c1ccc(Br)cc1,.
O[C@@H]1CCN(c2nccc(C3(c4ccccc4Cl)CCNCC3)n2)C1,.
O=C(Cn1ccn2nc(-c3ccc(F)cc3)c(CO)c2c1=O)Nc1ccc(C(F)(F)F)cc1,.
CCCCN(CCCC)CCCNC(=O)c1cc(-c2ccc(Cl)s2)nc2ccccc12,5.62µM
COc1ccccc1CC(=O)N1CCCc2ncc(C(=O)Nc3cccc(C(F)(F)F)c3)cc21,4.47µM
O=C(CCc1c[nH]c2ccccc12)N1CCN2CCS(=O)(=O)N(C3CC3)C(=O)C2C1 (stereo not drawn),.
SMILES,Pf Dd2 inh
CN(C)C(=O)c1cccnc1OC1CCN(Cc2cccnc2)CC1,.
Cc1ccc(Cl)cc1NC(=O)Cn1cccc1-c1nc(-c2ccc(F)cc2)no1,.
Cn1cc(S(=O)(=O)N2Cc3ccccc3C[C@H]2C(=O)NC(C)(C)C)cn1,.
O=C(Nc1cc(Cl)ccc1O)c1cc2nc(-c3ccc4c(c3)OCO4)cc(C(F)(F)F)n2n1,1.6µM
Cc1ccc(C(CC(=O)N2CCc3ccccc3C2)c2cn(C)c3ccccc23)cc1 (stereo not drawn),.
COCCC(=O)N1CC(F)(F)C[C@H]1c1nc(-c2ccncc2)no1,.
CCn1cc([S+](=O)([O-])N2CCN(C(=O)N3CC4CC(C3)[C@H]3CCCC(=O)N3C4)CC2)cn1 (stereo partly drawn),.
COc1ccc(Cn2c(C(=O)O)c(CNCc3ccccc3F)c3ccc(OC)cc32)cc1,8.9µM
CN1CCN(CCCNC(=O)c2c(OCC3CC3)cc(=O)n3c2CCOCC3)CC1,.
O=C(Cn1ncc2c3ccccc3n(Cc3ccccc3F)c2c1=O)NC1CCCCCC1,.
CC(C)CCN(C)Cc1ccccc1C(F)(F)F,.
Cn1nc(NC(=O)C2CCS(=O)(=O)C2)c2c(Oc3cccnc3)cccc21 (stereo not drawn),.
O=C(Cn1c(=O)c2c(n1Cc1ccccc1)CN(Cc1ccccc1)CC2)NCc1ccc(F)cc1,.
CC(C)Nc1ccc2nnc(-c3ccc(F)cn3)n2n1,.
CC1(C(=O)NC2CCOCC2)CN(Cc2ccccc2)Cc2ccc(Nc3ccccc3)nc21 (stereo not drawn),.
Cc1cnc(CC2CCN(S(=O)(=O)c3cn(C)cn3)C2)n1C(C)C (stereo not drawn),.
Cc1cc(CNC(=O)[C@@H]2CCC[C@@H](NCC3CC3)CN(C)C(=O)C2)no1,.
O=C(c1ccccn1)N1CC2(Cc3ccccc3NC2=O)C1,.
COC1CN(c2cccc(F)c2)C12CCN(C(=O)CCC1CCCC1)CC2 (stereo not drawn),.
COc1ccc(-c2cc(C[C@H]3CNCC[C@H]3CC(=O)NCc3cccnc3)no2)cc1,.
